# Source: PubChem (The Scripps Research Institute Molecular Screening Center)
# Most compounds without a hit are left out; they make up all but 2.4% or so of the library.
# CHRM1 antagonist = blocks human M1 muscarinic receptor; 360,000 compounds, 1.3% hits; inhibition, % at 3 µM; AID 588852; CHO-K1 hM1, Fluo-8 calcium fluorescence, ACh EC80 antagonist; P11229;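 active = percent inhibition above its own plate's cutoff, namely the mean of that plate's compound wells plus 3 SD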;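 note: peak over basal fluorescence ratio during 140 s after agonist addition; 0% = ACh EC80 plus DMSO and 100% = DMSO alone without agonist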
# Target sequence (P11229 whole entry, looked up): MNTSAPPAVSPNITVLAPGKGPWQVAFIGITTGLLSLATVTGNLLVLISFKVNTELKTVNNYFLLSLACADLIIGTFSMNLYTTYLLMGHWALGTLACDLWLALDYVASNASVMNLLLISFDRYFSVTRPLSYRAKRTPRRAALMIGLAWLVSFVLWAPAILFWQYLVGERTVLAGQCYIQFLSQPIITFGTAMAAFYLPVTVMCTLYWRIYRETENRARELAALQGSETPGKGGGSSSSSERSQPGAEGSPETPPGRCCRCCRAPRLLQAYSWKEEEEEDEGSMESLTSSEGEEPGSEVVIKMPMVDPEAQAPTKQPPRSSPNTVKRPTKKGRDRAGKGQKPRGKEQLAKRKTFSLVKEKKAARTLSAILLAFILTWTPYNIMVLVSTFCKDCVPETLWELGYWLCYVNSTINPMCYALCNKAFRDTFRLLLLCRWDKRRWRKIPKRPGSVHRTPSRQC
# M1 ag = agonists of human M1 muscarinic receptor | P11229 | CHO-K1 hM1, Fluo-8 calcium fluorescence, agonist mode; 0% DMSO, 100% acetylcholine EC100 | activation, % at 3 µM | 360,000 compounds, 0.33% hits | AID 588814;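 active = activation above the run's mean compound activation plus 3 SD, cut at about 16% in these data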;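 note: peak over basal fluorescence ratio within a 140 s kinetic read after compound addition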
# M1 PAM parental = counter-screen for M1 PAMs: effect in parental CHO-K1 cells | AID 602247 | 360,000 compounds, 0.02% hits | activation, % at 3 µM | ATP EC20, Fluo-8 calcium fluorescence; 0% at ATP EC20, 100% at ATP max;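 active = activation above the run cutoff, the mean activation of all test compounds plus 3 SD, cut at about 40% in these data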;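 note: peak over basal fluorescence ratio in a 140 s read after ATP addition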
# CHRM1 PAM = potentiates human M1 receptor response to acetylcholine; P11229; CHO-K1 hM1, Fluo-8 calcium fluorescence, ACh EC20; 0% = ACh EC20, 100% = maximal ACh; activation, % at 3 µM; 360,000 compounds, 0.088% hits; in the data active = activation above about 19%, passing the limit was not always enough
# CHO-K1 Ca antag = counter-screen for M1 antagonists: effect in parental CHO-K1 cells; ATP-induced calcium, Fluo-8 fluorescence; inhibition, % at 3 µM; 360,000 compounds, 0.6% hits; AID 602250;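 active = inhibition above a per-plate cutoff, the plate's mean sample inhibition plus 3 SD, cut at about 24% in these data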;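 note: 0% = DMSO plus EC80 ATP and 100% = DMSO alone without ATP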
# CHO-K1 Ca ag = nonselective activator or artifact in parental CHO-K1 cells. Fluo-8 calcium fluorescence; scaled to maximal ATP response, vehicle zero. activation, % at 3 µM. 360,000 compounds, 0.48% hits. AID 602248; in the data active = activation above about 15%;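 note: untransfected CHO-K1 host cells lacking M1 receptor as counterscreen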
# * = called active by the depositor.
SMILES,CHRM1 antagonist,M1 ag,M1 PAM parental,CHRM1 PAM,CHO-K1 Ca antag,CHO-K1 Ca ag
COc1cccc(-c2c(C(=O)N/N=C/c3cccs3)nnn2-c2nonc2N)c1,-9,44*,19,8,-19,32*
CCOc1ccccc1Nc1cc(C)c2cccc(C)c2n1,-4,-4,-10,9,6,-1
COc1ccc(S(=O)(=O)NC2CCSc3ccccc32)cc1OC (stereo not given),-8,-1,7,4,-9,5
O=C(O)CCn1c(-c2ccccn2)nc2ccccc21,-5,-2,16,5,-2,1
COc1ccc(-c2csc(N(CCCN(C)C)C(=O)c3cccs3)n2)cc1,30*,5,19,-7,3,8
c1ccn2cc(C34CC5CC(CC(C5)C3)C4)nc2c1,54*,-6,17,-23,-25,1
O=C1C[C@@H](c2ccc(O)cc2)Oc2cc(O)cc(O)c21,-10,3,3,5,-18,2
COc1cccc(-c2cnc(C(O)c3c(C)ccc4ccccc34)[nH]2)c1 (stereo not given),-1,9,2,-1,3,20*
COc1ccc(/C=C/CN2CCC(CO)(Cc3ccccc3Cl)CC2)cc1,31*,-9,4,-31,2,4
Nc1ccc(S(=O)(=O)c2ccc(N)cc2)cc1,-35,-2,-9,5,26*,2
Cc1ccc2nc(N(CCCN(C)C)C(=O)c3ccc(S(=O)(=O)N4CCCCCC4)cc3)sc2c1,4,-4,-3,0,7,7
O=C(NCCC1=CCCCC1)c1cc(-c2ccncc2)nc2ccccc12,-6,-2,19,8,-11,0
Nc1cccnc1Oc1ccc(F)cc1,3,-2,8,-7,-10,4
COC(=O)c1ccc(OC)c(CSc2nnc(COc3ccccc3)o2)c1,-1,-7,19,-4,-12,1
CCNC(=O)c1ccc(NC(=O)CC2SC(N3CCCC3)=NC2=O)cc1 (stereo not given),-25,3,9,28*,-7,0
COc1cc(C#N)c(NC(=O)CN2CCN(CCO)CC2)cc1OC,7,-4,14,-1,-11,1
CCOC(=O)N1CCN(Cc2nnc(-c3cccc(Br)c3)o2)CC1,-18,2,10,13,-8,4
Cc1ccc(C)c(N/C(N)=N/c2nc(C)cc(C)n2)c1,15,10,-13,-21,35*,27*
COc1ccc(S(=O)(=O)N2CCN(C(=O)c3ccc(=O)[nH]n3)CC2)cc1OC,-2,1,3,7,8,16*
CC1c2cc3c(cc2CCN1CC(=O)Nc1ccccc1)OCCCO3 (stereo not given),33*,-7,5,-32,3,10
CCOc1cc(CNc2cccc3[nH]c(C)nc23)ccc1OC,-16,2,8,17,-4,7
COC(=O)C1=C(C)NC(C)=C(C(=O)OC)C1c1ccco1,0,-3,6,9,-3,19*
Cc1ccccc1OCc1nc2ccccc2c(=O)n1NC(=O)c1ccco1,-31,18*,18,4,-7,5
O=C(NCc1cccc(C(F)(F)F)c1)c1ccc2sc(C3=C[C@@H](O)[C@@H](O)[C@@H](CO)O3)nc2c1,-14,-3,9,8,-1,0
CN(C)c1ccc2c(c1)OC(N)=C(C#N)C2c1cccc(F)c1 (stereo not given),11,4,11,-5,8,17*
SMILES,CHRM1 antagonist,M1 ag,M1 PAM parental,CHRM1 PAM,CHO-K1 Ca antag,CHO-K1 Ca ag
CC1(C)CC(=O)C2=C(C1)N=C1SCCC(=O)N1C2c1ccccc1 (stereo not given),36*,-8,0,-15,-11,0
Cc1ccc(OC(=O)CCNC(=O)c2ccccc2Cl)c(Br)c1,-20,-1,7,15,-14,1
CC(C)CC[n+]1ccccc1/C=C/c1ccc(N(C)C)cc1,29*,9,-5,-13,12,6
C=Cn1cc[n+](CC(=O)c2ccc(-c3ccccc3)cc2)c1,-2,-9,10,-7,-5,0
CC1C(=O)CC2C3(C)CCC2(C(C)C(=O)O)C(=O)C13 (stereo not given),-8,-5,2,7,0,0
O=C(Nc1cccc(C(F)(F)F)c1)c1ccc2sc([C@H]3C[C@H](O)[C@@H](CO)O3)nc2c1,7,-3,-3,3,16,0
S=C(NCCc1ccc(Cl)cc1)NC1CC1,-9,-5,6,9,-15,0
Cc1ccc2c(c1)C(=O)N1[C@H]3c4ccccc4OC[C@@H]3[C@H](c3ccccc3)[C@]1(C)C(=O)N2,65*,-8,10,-30,-5,0
COC(=O)[C@]1(Cc2ccccc2)N[C@H](CN(C)C(=O)c2ccc(F)cc2)[C@@H]2C(=O)N(C)C(=O)[C@@H]21,-23,4,6,27*,-14,1
O=C(O)c1ccc(N=Cc2c(O)ccc3oc4c(c23)CCCC4)cc1,-8,-4,6,5,-11,2
CC(C)c1ccc(Nc2n[nH]c(=S)s2)cc1,7,-2,-5,-2,28*,1
COc1ccccc1Cc1c(-c2ccco2)nc2c(C)cc(Br)cn12,-13,2,5,12,0,1
O=C(Nc1cc(=O)c2ccccc2o1)N1CCCCC1,8,-1,15,5,3,3
O=S(=O)(c1cccc(Cn2nnc(-c3ccccc3)n2)c1)N1CCOCC1,14,2,-1,-11,-5,16*
CCN(CC)S(=O)(=O)c1cc(NC(=O)NCCCl)ccc1C,2,-3,7,3,-8,0
Nc1nc(Nc2ccccc2)sc1C(=O)c1ccccc1,-19,16*,18,24,-11,14
Cc1cccc(-c2ccc3c(c2)C2CC3CCN2)c1 (stereo not given),32,-10,2,-27,7,1
